Records with an inconclusive call do not appear. The source made the active and inactive calls. The calls were made as follows: active = hit-call score of the fitted dose curve at least 0.9, where 1 is the maximum; inconclusive = response in the unintended direction; inactive = score below 0.9.
What follows are compounds tested against Agonist Androgen Response Element (ARE), AR (gene 367) (UniProt P10275) (assay: OT_AR_ARELUC_AG_1440: Odyssey Thera (OT) 24-hour CHO-K1 Luciferase Assay for Agonist Androgen Response Element (ARE) (AID 2283379)).
Chain of Agonist Androgen Response Element (ARE), AR (gene 367) (P10275 whole entry, looked up): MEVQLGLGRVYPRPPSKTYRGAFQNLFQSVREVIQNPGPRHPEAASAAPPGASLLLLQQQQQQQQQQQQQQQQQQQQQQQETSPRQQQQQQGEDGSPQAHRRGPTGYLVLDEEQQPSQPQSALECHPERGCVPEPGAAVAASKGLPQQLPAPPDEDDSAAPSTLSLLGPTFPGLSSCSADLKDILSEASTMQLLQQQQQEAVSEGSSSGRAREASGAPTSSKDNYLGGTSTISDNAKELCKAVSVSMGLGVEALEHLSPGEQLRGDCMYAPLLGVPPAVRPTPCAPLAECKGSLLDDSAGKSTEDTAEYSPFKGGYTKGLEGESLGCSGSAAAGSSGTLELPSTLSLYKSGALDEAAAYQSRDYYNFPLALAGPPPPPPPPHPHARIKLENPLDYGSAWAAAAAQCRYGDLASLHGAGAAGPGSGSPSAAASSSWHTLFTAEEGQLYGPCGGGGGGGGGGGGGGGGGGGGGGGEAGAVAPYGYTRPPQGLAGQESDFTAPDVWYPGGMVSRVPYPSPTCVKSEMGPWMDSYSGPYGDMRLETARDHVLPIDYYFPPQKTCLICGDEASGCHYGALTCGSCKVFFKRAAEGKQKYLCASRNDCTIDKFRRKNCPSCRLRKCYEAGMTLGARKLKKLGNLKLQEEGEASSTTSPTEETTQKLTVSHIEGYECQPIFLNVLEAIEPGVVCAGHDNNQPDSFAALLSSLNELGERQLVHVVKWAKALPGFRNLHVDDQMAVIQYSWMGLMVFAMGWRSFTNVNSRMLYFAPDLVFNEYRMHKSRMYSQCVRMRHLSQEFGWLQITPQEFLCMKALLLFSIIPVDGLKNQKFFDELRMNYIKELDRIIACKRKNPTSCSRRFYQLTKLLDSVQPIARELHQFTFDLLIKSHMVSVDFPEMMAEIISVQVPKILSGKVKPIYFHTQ
How it was run: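 Readout: luciferase bioluminescence from CHO-K1 ARE-luc cells, measured 24 h post-dosing; agonism = increased mean luminescence vs DMSO controls, fitted in positive direction.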

SMILES	outcome
C[N+]1(C)CCCCC1	inactive
Nc1c(Cl)cc([N+](=O)[O-])cc1Cl	inactive
CNC(=O)ON=C(SC)C(=O)N(C)C	inactive
CC(C)=CC1C(C(=O)OCN2C(=O)C3=C(CCCC3)C2=O)C1(C)C (stereo not drawn)	inactive
CCOP(=O)(NC(C)C)Oc1ccc(SC)c(C)c1 (stereo not drawn)	inactive
CCCOc1nn(C(=O)NS(=O)(=O)c2ccccc2C(=O)OC)c(=O)n1C	inactive
CCC(=O)Nc1ccc(Cl)c(Cl)c1	inactive
Cc1nn(-c2cc(NS(C)(=O)=O)c(Cl)cc2Cl)c(=O)n1C(F)F	inactive
CCCCOC(=O)c1ccccc1C(=O)O	inactive
CCOC(=O)COc1cc(-c2nn(C)c(OC(F)F)c2Cl)c(F)cc1Cl	inactive
CCCSP(=O)(OCC)SCCC	inactive

What follows are compounds tested against Estrogen receptor beta (Homo sapiens) (UniProt Q92731) (assay: OT_ER_ERbERb_1440: Odyssey Thera (OT) 24-hour HEK293T Protein-Complementation Assay for Estrogen Receptor-beta/-beta Homodimer (AID 2283380);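 also: fluorescence gain from ER beta LBD homodimer complementation read by laser scanning cytometry; scored as signal increase over DMSO baseline for both agonists and antagonists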).
Chain of Estrogen receptor beta (Homo sapiens) (Q92731 whole entry, looked up, the tested form may be a part): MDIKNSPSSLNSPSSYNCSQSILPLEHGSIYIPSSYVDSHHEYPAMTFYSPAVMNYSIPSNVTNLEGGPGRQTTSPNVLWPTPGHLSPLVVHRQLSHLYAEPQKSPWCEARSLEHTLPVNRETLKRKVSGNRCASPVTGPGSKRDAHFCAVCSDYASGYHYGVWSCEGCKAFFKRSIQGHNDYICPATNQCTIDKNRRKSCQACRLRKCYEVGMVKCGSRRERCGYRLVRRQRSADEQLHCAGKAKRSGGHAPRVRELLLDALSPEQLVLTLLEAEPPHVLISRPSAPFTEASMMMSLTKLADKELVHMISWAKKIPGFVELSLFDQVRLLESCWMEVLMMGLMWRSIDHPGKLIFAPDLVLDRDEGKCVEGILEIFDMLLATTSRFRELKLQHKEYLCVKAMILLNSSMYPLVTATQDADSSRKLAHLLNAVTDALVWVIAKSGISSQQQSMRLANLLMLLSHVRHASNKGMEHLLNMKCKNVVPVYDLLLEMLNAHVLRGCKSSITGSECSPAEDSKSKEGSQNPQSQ
How it was run: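 Fluorescence increase, nuclear for agonists or whole-cell for antagonists, relative to DMSO vehicle, quantified by laser scanning cytometer after fixation and Draq5 staining. Readout from 24 h treatment of HEK293T cells carrying complementation-paired ER beta LBD (aa 310-547).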

SMILES	outcome	AC50
C[N+]1(C)CCCCC1	inactive	
Nc1c(Cl)cc([N+](=O)[O-])cc1Cl	inactive	
CNC(=O)ON=C(SC)C(=O)N(C)C	inactive	
CCCOCC(=Nc1ccc(Cl)cc1C(F)(F)F)n1ccnc1	inactive	
Cc1cc(C2CC2)nc(Nc2ccccc2)n1		50 µM (active)
CC(COc1ccc(Oc2ccccc2)cc1)Oc1ccccn1 (stereo not drawn)	inactive	
C#CCC1=C(C)C(OC(=O)C2C(C=C(C)C)C2(C)C)CC1=O (stereo not drawn)	inactive	
CCOP(=O)(NC(C)C)Oc1ccc(SC)c(C)c1 (stereo not drawn)	inactive	
CSc1nnc(C(C)(C)C)c(=O)n1N	inactive	
COc1ccc(C(=CC(=O)N2CCOCC2)c2ccc(Cl)cc2)cc1OC	inactive	
Cc1nn(-c2cc(NS(C)(=O)=O)c(Cl)cc2Cl)c(=O)n1C(F)F	inactive	
CCCCOC(=O)c1ccccc1C(=O)O	inactive	
CSc1nc(NC(C)C)nc(NC(C)C)n1	inactive	
CC1(C(=O)Nc2ccc(O)c(Cl)c2Cl)CCCCC1		20.6 µM (active)
CC(Oc1cccc(Cl)c1)C(=O)O (stereo not drawn)	inactive	
C[Si](Cn1cncn1)(c1ccc(F)cc1)c1ccc(F)cc1	inactive	
CC(C)N(C(=O)SCC(Cl)=C(Cl)Cl)C(C)C	inactive	
CC(C)[C@H](C(=O)O[C@H](C#N)c1cccc(Oc2ccccc2)c1)c1ccc(Cl)cc1	inactive	
CCCSP(=O)(OCC)SCCC	inactive	
CC(C1CC1)C(O)(Cn1cncn1)c1ccc(Cl)cc1 (stereo not drawn)		31.1 µM (active)
CCCCOC(=O)[C@@H](C)Oc1ccc(Oc2ccc(C#N)cc2F)cc1	inactive	
FC(F)C(F)(F)OCC(Cn1cncn1)c1ccc(Cl)cc1Cl (stereo not drawn)	inactive	
